Screens: PubChem, National Center for Advancing Translational Sciences (NCATS)
CHX counter = Cycloheximide Counterscreen for Small Molecule Inhibitors of Shiga Toxin. AID 2314, 2010. 12% of 300,000 active. max response, %. cell reporter, cycloheximide protein synthesis inhibition counterscreen; in the data active = max response mostly above about 13%, no sharp cut-off; inactive = mostly below about 14%; note: read at 38.3 µM for the half of the compounds with a filed dose
AMA1 RON2 block = qHTS for Inhibitors of AMA1-RON; Towards Development of Antimalarial Drug Lead: Primary Screen. Plasmodium falciparum AMA1 (3D7) - RON2 peptide interaction. AlphaScreen AMA1-biotinylated RON2 peptide binding. Potency, µM (titrated, usually from 58.2 µM), usual class: inhibitors. 0.2% of 360,000 active; note: nearly all actives have a fitted effect of over 45% in size
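AMA1 (3D7) with his tag at 25 nM final met compounds first, then biotinylated RON2 peptide at 25 nM; detection used donor plus acceptor beads, 10 µg/mL apiece, read by AlphaScreen after 30 min at room temperature.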
Pf growth 96h = Primary qHTS for delayed death inhibitors of the malarial parasite plastid, 96 hour incubation | Potency, µM (highest dose often 28.7 µM), actives largely listed as inhibitors | P. falciparum luciferase reporter growth, 96 h | AID 504834, 2011 | 6.9% of 320,000 active
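P. falciparum expressing integrated firefly luciferase, in erythrocytes at 2% hematocrit, 0.05% parasitemia, incubated with compounds 96 h at 37 C, 5% CO2. Growth inhibition read as loss of luminescence; two-generation exposure targets delayed-death apicoplast inhibitors.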
SARS PLpro yeast = qHTS of Yeast-based Assay for SARS-CoV PLP. Potency, µM (doses to about 32.9 µM), usual class: activators. 0.19% of 330,000 active. AID 485353, 2010. S. cerevisiae expressing SARS-CoV PLpro, growth rescue; calls by dose curve; note: nearly all actives have a fitted effect of over 55% in size
Shiga inhibitor = A qHTS for Small Molecule Inhibitors of Shiga Toxin; Vero cells, Shiga toxin protein synthesis inhibition reporter; inhibition, % at 38.7 µM; 9.2% of 290,000 active; in the data active = inhibition mostly above about 28%, no sharp cut-off; inactive = mostly below about 43%
Pf growth 48h = Primary qHTS for delayed death inhibitors of the malarial parasite plastid, 48 hour incubation; P. falciparum luciferase growth in erythrocytes, 48 h; Potency, µM (highest dose often 28.7 µM), most hits filed as inhibitors; 5.9% of 310,000 active
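In quantitative HTS format, infected erythrocytes bearing luciferase-reporter parasites were treated for a single generation at 37 C. Luminescence after adding detection reagent served as the growth measure.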
Numbers stand for hits. This is a sample that favours compounds with a hit; in the whole collection about 19% have one here. Unless noted, calls come from the whole dose curve; as a rule, active = well fitted curve in the direction sought with a large enough effect; inconclusive = small, poorly fitted or top-dose-only effect, or another doubt; inactive = no such curve, though single readings can be large; an effect the other way counts as inactive or inconclusive.

What do the screens show for `CN1CCN(C(=O)CCCN2C(=O)/C(=C/c3ccc(Cl)cc3)SC2=S)CC1`?
AMA1 RON2 block: inactive; Pf growth 96h: 10µM; SARS PLpro yeast: inactive; Pf growth 48h: inconclusive

What do the screens show for `O=C(NCc1ccccc1)C1(CC2CC(c3ccccc3)=NO2)CCNCC1` (stereo not drawn)?
AMA1 RON2 block: inactive; Pf growth 96h: inconclusive; SARS PLpro yeast: inactive; Pf growth 48h: 12µM

Results for COc1ccc(NC(=O)C/C(C)=N/NC(=O)c2ccccn2)c(OC)c1 ?
CHX counter: 38; AMA1 RON2 block: inactive; Pf growth 96h: 13µM; SARS PLpro yeast: inactive; Shiga inhibitor: 88; Pf growth 48h: inactive

What do the screens show for `Nc1n[nH]c(N)c1N=Nc1ccccc1F`?
CHX counter: 16.9; AMA1 RON2 block: inactive; Pf growth 96h: inactive; SARS PLpro yeast: inactive; Shiga inhibitor: inactive; Pf growth 48h: inactive

What do the screens show for `COc1cc(NC(=S)NN2CCN(C)CC2)cc(OC)c1`?
CHX counter: inactive; AMA1 RON2 block: inactive; Pf growth 96h: inactive; SARS PLpro yeast: inactive; Shiga inhibitor: inactive; Pf growth 48h: inactive

Results for CCOC(=O)CC(=O)CSc1nc2ccccc2c(=O)n1-c1ccc(C(=O)N2CCOCC2)cc1 ?
CHX counter: inactive; AMA1 RON2 block: inactive; SARS PLpro yeast: inactive; Shiga inhibitor: inactive; Pf growth 48h: 1.7µM

How did COc1ccc(NC(=O)COc2ccc3c(C)cc(=O)oc3c2)cc1S(=O)(=O)N1CCCCC1 do in these assays?
AMA1 RON2 block: inactive; Pf growth 96h: inactive; SARS PLpro yeast: inactive; Pf growth 48h: inactive

How did Cc1c(C(=O)N/N=C/c2ccc(N(C)C)cc2)[nH]c2ccc(Cl)cc12 do in these assays?
CHX counter: inactive; AMA1 RON2 block: inactive; Pf growth 96h: 1.85µM; SARS PLpro yeast: inactive; Shiga inhibitor: inactive; Pf growth 48h: inactive

Results for COc1ccc(-n2c(C(C)(C)C)csc2=Nc2c(C)n(C)n(-c3ccccc3)c2=O)cc1 ?
CHX counter: inactive; AMA1 RON2 block: inactive; Pf growth 96h: inconclusive; SARS PLpro yeast: inactive; Shiga inhibitor: inactive; Pf growth 48h: inactive

Results for O=C(CN(C(=O)CNC(=O)c1ccco1)c1ccc2c(c1)OCO2)NC1CCCCC1 ?
CHX counter: inactive; AMA1 RON2 block: inactive; Pf growth 96h: inactive; SARS PLpro yeast: inactive; Shiga inhibitor: inactive; Pf growth 48h: inactive

What do the screens show for `COC(=O)C(C(=O)OC)C(C)C(C(=O)OC)C(=O)OC`?
CHX counter: inactive; AMA1 RON2 block: inactive; Pf growth 96h: inactive; SARS PLpro yeast: inactive; Shiga inhibitor: inactive

What do the screens show for `CC1CC1C(=O)OCC(=O)NC(=O)c1ccc(C(C)(C)C)cc1` (stereo not drawn)?
AMA1 RON2 block: inactive; SARS PLpro yeast: inactive

How did COc1ccccc1CCC(=O)OCC(=O)Nc1cc(C)nn1-c1ccccc1 do in these assays?
AMA1 RON2 block: inactive; Pf growth 96h: inactive; Pf growth 48h: inactive

How did COc1ccc(CNC(=O)C2CCNCC2)cc1 do in these assays?
CHX counter: inactive; AMA1 RON2 block: inactive; Pf growth 96h: inactive; SARS PLpro yeast: inactive; Shiga inhibitor: inactive; Pf growth 48h: inactive

What do the screens show for `C=C1c2ccccc2NC(=S)N1Cc1ccc2c(c1)OCO2`?
CHX counter: 41; AMA1 RON2 block: inactive; Pf growth 96h: inactive; SARS PLpro yeast: inactive; Shiga inhibitor: 65; Pf growth 48h: inactive

Results for O=C(NC1CCCC1)C1CCCN1S(=O)(=O)c1cccc2cccnc12 (stereo not drawn) ?
CHX counter: inactive; AMA1 RON2 block: inactive; Pf growth 96h: inactive; SARS PLpro yeast: inactive; Shiga inhibitor: inactive

What do the screens show for `COc1ccc(Cc2nc3ccc(C(=O)NCCn4cccn4)cc3o2)cc1`?
CHX counter: inactive; AMA1 RON2 block: inactive; Pf growth 96h: inactive; SARS PLpro yeast: inactive; Shiga inhibitor: inactive; Pf growth 48h: inactive

What do the screens show for `N=c1ccn(CC(=O)c2ccc(-c3ccccc3)cc2)cc1`?
CHX counter: inactive; AMA1 RON2 block: inactive; Pf growth 96h: inconclusive; SARS PLpro yeast: inactive; Shiga inhibitor: inactive; Pf growth 48h: 0.83µM

Results for COc1ccc(NC(=O)Nc2cccc(Cl)c2Cl)c(OC)n1 ?
CHX counter: inactive; AMA1 RON2 block: inactive; Pf growth 96h: 9.28µM; SARS PLpro yeast: inactive; Shiga inhibitor: inactive; Pf growth 48h: inconclusive

Results for CCOC(=O)C1=C(C)NC(C)=C(C(=O)OCC)C1C(=O)OCC(=O)NCc1ccccc1 ?
AMA1 RON2 block: inactive; SARS PLpro yeast: inactive

How did NC(=O)CC1C(=O)N(c2ccccc2)C(=S)N1NC(=O)c1ccc(Br)cc1 (stereo not drawn) do in these assays?
CHX counter: 28.6; AMA1 RON2 block: inactive; Pf growth 96h: inactive; SARS PLpro yeast: inactive; Shiga inhibitor: 54.5

What do the screens show for `CCCCC[C@@H](C)N1C[C@@H](COCc2ccccc2)Oc2cc(N3CCC[C@@H]3CO)ccc2S1(=O)=O`?
AMA1 RON2 block: inactive

Results for O=Nc1c(O)[nH]c2ccc(Cl)cc12 ?
CHX counter: inactive; AMA1 RON2 block: inactive; Pf growth 96h: inactive; SARS PLpro yeast: inactive; Shiga inhibitor: inactive; Pf growth 48h: inactive

Results for O=C(C[n+]1ccccc1)N/N=C/c1ccc(Br)cc1 ?
AMA1 RON2 block: inactive; Pf growth 96h: 2.9µM; SARS PLpro yeast: inactive; Pf growth 48h: 10µM

How did c1ccc(C2=Nc3ccccc3OC2)cc1 do in these assays?
CHX counter: 20.6; AMA1 RON2 block: inactive; Pf growth 96h: inconclusive; SARS PLpro yeast: inactive; Shiga inhibitor: inactive

What do the screens show for `Cc1ccc(C2CC(=O)Oc3cc4c(cc32)OCO4)cc1` (stereo not drawn)?
CHX counter: inactive; Shiga inhibitor: inactive

Results for COc1ccc(CNC(=O)Nc2cc(C)cc(C)c2)cc1 ?
CHX counter: 23.7; AMA1 RON2 block: inactive; Pf growth 96h: inactive; SARS PLpro yeast: inactive; Shiga inhibitor: 48.2; Pf growth 48h: inactive

What do the screens show for `Cc1ccccc1C(=O)Nc1ccc(C(=O)N/N=C/c2ccccn2)cc1`?
CHX counter: inactive; AMA1 RON2 block: inactive; Pf growth 96h: inactive; SARS PLpro yeast: inactive; Shiga inhibitor: inactive; Pf growth 48h: inactive

What do the screens show for `O=C(COc1ccccc1F)c1ccc(O)cc1O`?
CHX counter: inactive; AMA1 RON2 block: inactive; Pf growth 96h: inactive; SARS PLpro yeast: inactive; Shiga inhibitor: inactive; Pf growth 48h: inactive

What do the screens show for `CC(=O)c1ccc(S(=O)(=O)N2CCN(C(=O)c3ccc(N)c([N+](=O)[O-])c3)CC2)cc1`?
AMA1 RON2 block: inactive; Pf growth 96h: inconclusive; SARS PLpro yeast: inactive; Pf growth 48h: inconclusive
